# Measurements published in article PMC7862700, “An all-to-all approach to the identification of sequence-specific readers for epigenetic DNA modifications on cytosine”.
# Tests used:
# Assay in all cases: DAPPL (digital affinity profiling via proximity ligation, sequencing); 10 mM Tris-HCl pH 7.5, 50 mM NaCl, 1 mM DTT, 4% glycerol, room temperature, 30 min; GST-TFs on glutathione beads, 16-mer random dsDNA library, 0.1% formaldehyde crosslink after washing; high values mean tight binding
# FLI1 = biological target: T1, FLI1 (Homo sapiens, UniProt Q01543 1-452); details: protein: recombinant; tags: N-terminal GST; dsDNA, one strand shown
# T1 sequence: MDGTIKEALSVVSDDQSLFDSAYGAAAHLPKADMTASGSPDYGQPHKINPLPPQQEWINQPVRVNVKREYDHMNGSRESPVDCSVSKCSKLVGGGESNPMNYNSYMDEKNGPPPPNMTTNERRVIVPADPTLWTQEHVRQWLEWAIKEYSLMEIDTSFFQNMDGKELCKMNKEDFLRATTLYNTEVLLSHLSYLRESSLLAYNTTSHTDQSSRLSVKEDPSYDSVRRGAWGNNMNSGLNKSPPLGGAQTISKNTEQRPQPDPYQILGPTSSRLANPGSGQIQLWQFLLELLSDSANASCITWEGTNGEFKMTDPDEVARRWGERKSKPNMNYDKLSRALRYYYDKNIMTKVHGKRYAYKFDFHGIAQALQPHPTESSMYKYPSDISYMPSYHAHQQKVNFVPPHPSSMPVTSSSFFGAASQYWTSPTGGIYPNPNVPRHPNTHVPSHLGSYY
# Method in brief: (§1)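 The binding signal reported is, for every hexamer, its read frequency for a factor over its read frequency for the tag-only sample. Reads came from pools of yeast-expressed, GST-fused human transcription factors on glutathione beads, barcoded with DNA and mixed with that sample, which were incubated with 200 nmole of a random double-stranded 16-mer DNA library in Tris/NaCl/DTT/glycerol buffer at room temperature for 30 min. After washing, the pools were crosslinked with 0.1% formaldehyde, proximity-ligated with BsaI/T4 ligase for 1 h at 37 °C, PCR-amplified and sequenced on an Illumina NextSeq500.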
# ELK1 = biological target: T2, ELK1 (Homo sapiens, UniProt P19419 1-428); details: protein: recombinant; tags: N-terminal GST; dsDNA, one strand shown
# T2 sequence: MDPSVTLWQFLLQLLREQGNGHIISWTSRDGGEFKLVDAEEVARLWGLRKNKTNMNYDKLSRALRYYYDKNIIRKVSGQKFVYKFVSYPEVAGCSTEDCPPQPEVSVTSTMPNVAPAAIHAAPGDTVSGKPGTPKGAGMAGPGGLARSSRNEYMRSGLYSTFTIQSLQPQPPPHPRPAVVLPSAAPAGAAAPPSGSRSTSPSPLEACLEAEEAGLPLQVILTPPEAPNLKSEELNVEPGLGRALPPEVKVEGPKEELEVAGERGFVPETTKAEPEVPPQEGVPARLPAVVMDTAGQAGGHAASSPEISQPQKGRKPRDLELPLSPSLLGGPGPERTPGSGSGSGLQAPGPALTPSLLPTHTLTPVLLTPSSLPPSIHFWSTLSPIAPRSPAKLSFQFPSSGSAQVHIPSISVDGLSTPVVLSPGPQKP
# Method in brief: as §1
# GABPA = biological target: T3, GABPA (Homo sapiens, UniProt Q06546 1-454); details: protein: recombinant; tags: N-terminal GST; dsDNA, one strand shown
# T3 sequence: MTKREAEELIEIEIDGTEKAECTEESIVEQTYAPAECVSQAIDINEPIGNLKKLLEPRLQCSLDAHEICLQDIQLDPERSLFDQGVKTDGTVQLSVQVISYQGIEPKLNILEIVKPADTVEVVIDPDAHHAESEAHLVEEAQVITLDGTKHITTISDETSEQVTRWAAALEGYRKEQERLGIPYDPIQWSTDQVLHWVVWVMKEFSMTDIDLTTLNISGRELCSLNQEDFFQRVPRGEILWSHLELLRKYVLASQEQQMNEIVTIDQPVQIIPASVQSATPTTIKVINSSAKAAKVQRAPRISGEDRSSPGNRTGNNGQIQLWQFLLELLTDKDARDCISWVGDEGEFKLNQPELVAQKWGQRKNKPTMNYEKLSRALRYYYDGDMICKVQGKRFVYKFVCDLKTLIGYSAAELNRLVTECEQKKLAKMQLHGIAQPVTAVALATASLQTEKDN
# Method in brief: as §1
# ERG = biological target: T4, ERG (Homo sapiens, UniProt P11308 1-479); details: protein: recombinant; tags: N-terminal GST; dsDNA, one strand shown
# T4 sequence: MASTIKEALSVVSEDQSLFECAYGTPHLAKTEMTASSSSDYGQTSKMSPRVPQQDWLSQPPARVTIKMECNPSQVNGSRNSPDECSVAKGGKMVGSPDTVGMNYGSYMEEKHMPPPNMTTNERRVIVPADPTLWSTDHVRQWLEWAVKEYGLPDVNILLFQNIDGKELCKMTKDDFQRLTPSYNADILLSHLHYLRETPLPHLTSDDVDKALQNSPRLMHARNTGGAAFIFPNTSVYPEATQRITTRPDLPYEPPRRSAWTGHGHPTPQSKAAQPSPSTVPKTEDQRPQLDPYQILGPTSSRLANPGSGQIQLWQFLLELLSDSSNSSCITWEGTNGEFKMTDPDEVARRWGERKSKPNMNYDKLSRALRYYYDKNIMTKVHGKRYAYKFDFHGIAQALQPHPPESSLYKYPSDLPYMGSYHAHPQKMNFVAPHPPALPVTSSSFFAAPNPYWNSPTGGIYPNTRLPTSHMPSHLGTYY
# Method in brief: as §1
# ELF1 = ELF1 (Homo sapiens, UniProt P32519 1-619); details: protein: recombinant; tags: N-terminal GST; dsDNA, one strand shown
# ELF1, sequence (P32519 whole entry): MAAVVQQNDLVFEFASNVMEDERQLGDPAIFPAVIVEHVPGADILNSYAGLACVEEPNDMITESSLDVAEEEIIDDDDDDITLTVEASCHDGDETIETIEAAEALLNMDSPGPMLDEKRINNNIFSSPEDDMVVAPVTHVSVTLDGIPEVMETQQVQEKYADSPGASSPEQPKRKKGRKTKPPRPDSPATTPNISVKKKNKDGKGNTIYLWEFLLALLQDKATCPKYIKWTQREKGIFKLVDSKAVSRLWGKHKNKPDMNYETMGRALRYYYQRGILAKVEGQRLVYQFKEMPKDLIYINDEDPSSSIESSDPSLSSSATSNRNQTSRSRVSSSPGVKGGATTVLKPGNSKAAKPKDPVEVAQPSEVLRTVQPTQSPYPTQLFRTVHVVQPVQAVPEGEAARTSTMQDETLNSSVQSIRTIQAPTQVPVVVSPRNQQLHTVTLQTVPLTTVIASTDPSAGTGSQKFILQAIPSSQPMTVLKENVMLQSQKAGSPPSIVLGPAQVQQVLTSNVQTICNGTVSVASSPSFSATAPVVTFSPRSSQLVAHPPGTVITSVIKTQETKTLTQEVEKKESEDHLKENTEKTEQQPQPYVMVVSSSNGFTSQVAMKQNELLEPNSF
# Method in brief: as §1
# EHF = biological target: T5, EHF (Homo sapiens, UniProt Q9NZC4 1-300); details: protein: recombinant; tags: N-terminal GST; dsDNA, one strand shown
# T5 sequence: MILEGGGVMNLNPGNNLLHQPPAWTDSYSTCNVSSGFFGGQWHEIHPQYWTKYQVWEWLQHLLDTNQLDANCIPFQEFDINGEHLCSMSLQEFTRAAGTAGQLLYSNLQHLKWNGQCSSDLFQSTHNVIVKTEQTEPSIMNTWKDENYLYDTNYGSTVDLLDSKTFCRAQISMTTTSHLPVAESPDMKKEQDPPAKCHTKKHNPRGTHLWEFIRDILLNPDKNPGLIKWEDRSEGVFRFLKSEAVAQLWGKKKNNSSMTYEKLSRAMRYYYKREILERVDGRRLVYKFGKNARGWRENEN
# Method in brief: as §1
# SPI1 = SPI1 (Homo sapiens, UniProt P17947 1-270); details: protein: recombinant; tags: N-terminal GST; dsDNA, one strand shown
# Method in brief: as §1
# SPIB = SPIB (Homo sapiens, UniProt Q01892 1-262); details: protein: recombinant; tags: N-terminal GST; dsDNA, one strand shown
# SPIB, sequence (Q01892 whole entry): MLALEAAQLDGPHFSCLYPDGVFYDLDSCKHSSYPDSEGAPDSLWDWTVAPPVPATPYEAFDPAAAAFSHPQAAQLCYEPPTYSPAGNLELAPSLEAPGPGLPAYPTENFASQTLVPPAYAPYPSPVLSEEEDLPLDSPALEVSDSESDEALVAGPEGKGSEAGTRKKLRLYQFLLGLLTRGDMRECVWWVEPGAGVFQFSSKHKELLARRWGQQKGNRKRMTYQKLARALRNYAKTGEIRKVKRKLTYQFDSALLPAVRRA
# Method in brief: as §1
# ELK3 = biological target: T6, ELK3 (Homo sapiens, UniProt P41970 1-407); details: protein: recombinant; tags: N-terminal GST; dsDNA, one strand shown
# T6 sequence: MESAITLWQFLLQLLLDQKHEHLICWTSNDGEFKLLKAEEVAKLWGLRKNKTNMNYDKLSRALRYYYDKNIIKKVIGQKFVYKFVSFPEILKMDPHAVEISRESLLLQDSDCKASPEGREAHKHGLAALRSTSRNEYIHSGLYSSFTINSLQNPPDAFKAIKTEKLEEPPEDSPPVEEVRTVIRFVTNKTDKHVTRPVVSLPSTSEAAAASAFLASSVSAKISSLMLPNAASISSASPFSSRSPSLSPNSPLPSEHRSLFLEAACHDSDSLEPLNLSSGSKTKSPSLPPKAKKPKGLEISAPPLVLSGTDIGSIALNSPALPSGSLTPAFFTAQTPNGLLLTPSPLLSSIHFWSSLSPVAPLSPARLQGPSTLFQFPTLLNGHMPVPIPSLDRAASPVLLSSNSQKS
# Method in brief: as §1
# FEV = biological target: T7, FEV (Homo sapiens, UniProt Q99581 1-238); details: protein: recombinant; tags: N-terminal GST; dsDNA, one strand shown
# T7 sequence: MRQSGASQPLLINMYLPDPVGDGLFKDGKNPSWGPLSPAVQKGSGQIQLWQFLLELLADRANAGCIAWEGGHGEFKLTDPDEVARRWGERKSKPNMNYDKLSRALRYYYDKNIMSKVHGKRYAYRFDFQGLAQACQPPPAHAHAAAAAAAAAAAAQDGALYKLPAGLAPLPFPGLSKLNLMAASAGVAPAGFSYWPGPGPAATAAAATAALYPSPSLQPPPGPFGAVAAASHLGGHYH
# Method in brief: as §1
# ETV5 = ETV5 (Homo sapiens, UniProt P41161 1-510); details: protein: recombinant; tags: N-terminal GST; dsDNA, one strand shown
# ETV5, sequence (P41161 whole entry): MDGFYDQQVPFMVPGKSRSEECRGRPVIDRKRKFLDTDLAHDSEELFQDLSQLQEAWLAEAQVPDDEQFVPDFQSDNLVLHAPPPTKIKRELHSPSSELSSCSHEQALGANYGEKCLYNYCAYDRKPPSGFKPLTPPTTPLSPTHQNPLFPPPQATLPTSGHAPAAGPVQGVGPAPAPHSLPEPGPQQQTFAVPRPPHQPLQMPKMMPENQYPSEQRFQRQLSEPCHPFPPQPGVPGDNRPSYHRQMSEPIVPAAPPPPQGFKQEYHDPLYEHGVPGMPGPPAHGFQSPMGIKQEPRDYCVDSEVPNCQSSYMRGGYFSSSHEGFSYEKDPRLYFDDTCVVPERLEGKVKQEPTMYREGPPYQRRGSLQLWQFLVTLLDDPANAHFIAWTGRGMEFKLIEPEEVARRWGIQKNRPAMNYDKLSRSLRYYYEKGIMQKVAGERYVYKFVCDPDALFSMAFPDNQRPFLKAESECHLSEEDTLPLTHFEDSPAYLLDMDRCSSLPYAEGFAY
# Method in brief: as §1
# HSF1 = HSF1 (Homo sapiens, UniProt Q00613 1-529); details: protein: recombinant; tags: N-terminal GST; chain copies: 3; dsDNA, one strand shown
# HSF1, sequence (Q00613 whole entry): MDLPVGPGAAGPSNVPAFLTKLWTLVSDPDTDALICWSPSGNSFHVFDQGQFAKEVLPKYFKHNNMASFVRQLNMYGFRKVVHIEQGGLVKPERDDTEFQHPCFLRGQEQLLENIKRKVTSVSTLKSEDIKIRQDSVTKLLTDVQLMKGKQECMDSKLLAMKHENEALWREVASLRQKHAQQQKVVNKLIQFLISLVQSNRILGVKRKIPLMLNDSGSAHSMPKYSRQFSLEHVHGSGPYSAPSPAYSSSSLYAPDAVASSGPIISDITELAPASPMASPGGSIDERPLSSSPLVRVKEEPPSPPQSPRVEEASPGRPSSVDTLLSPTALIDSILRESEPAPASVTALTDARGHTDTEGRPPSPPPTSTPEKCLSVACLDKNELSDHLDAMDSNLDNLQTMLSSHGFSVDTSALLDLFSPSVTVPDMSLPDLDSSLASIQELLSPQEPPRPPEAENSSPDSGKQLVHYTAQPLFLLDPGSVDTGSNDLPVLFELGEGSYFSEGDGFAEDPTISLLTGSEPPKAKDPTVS
# Method in brief: as §1
# SPIC = biological target: T8, SPIC (Homo sapiens, UniProt Q8N5J4 1-248); details: protein: recombinant; tags: N-terminal GST; dsDNA, one strand shown
# T8 sequence: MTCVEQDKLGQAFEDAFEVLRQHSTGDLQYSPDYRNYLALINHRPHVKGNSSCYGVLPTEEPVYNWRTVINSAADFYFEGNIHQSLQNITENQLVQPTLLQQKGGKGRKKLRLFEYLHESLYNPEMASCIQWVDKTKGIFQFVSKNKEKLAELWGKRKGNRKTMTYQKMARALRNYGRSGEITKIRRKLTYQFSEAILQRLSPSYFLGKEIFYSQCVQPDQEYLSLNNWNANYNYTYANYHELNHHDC
# Method in brief: as §1
# ELF4 = ELF4 (Homo sapiens, UniProt Q99607 1-663); details: protein: recombinant; tags: N-terminal GST; dsDNA, one strand shown
# ELF4, sequence (Q99607 whole entry): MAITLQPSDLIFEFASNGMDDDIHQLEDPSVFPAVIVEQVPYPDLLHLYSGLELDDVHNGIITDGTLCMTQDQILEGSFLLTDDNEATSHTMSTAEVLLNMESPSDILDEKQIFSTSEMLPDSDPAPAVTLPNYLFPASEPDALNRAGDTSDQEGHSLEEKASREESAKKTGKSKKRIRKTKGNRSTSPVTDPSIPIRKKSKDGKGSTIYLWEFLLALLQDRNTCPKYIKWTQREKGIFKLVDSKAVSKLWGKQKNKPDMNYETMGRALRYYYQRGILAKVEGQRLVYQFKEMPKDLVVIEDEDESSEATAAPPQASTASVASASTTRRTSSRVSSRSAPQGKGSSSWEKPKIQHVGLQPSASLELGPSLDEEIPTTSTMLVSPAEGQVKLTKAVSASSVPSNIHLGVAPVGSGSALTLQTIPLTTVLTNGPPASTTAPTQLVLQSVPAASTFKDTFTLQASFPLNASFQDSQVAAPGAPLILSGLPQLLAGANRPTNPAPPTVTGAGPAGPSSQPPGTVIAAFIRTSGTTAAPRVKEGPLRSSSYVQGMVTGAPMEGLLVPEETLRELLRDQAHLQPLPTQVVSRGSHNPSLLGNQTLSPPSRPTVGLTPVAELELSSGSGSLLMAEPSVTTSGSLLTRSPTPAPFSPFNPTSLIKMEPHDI
# Method in brief: as §1
# ELK4 = biological target: T9, ELK4 (Homo sapiens, UniProt P28324-2 1-405); details: protein: recombinant; tags: N-terminal GST; dsDNA, one strand shown
# T9 sequence: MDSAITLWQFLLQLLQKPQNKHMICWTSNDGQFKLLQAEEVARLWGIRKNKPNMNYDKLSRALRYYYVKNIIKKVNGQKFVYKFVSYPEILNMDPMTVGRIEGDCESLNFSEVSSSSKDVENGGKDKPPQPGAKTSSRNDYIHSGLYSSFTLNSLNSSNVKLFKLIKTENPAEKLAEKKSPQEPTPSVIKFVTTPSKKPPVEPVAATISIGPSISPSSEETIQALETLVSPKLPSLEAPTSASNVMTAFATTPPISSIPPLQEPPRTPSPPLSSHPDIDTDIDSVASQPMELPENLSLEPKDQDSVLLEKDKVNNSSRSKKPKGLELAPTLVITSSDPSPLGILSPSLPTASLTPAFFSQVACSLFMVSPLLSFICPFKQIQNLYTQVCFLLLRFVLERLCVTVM
# Method in brief: as §1
# ETV2 = biological target: T10, ETV2 (Homo sapiens, UniProt O00321 1-342); details: protein: recombinant; tags: N-terminal GST; dsDNA, one strand shown
# T10 sequence: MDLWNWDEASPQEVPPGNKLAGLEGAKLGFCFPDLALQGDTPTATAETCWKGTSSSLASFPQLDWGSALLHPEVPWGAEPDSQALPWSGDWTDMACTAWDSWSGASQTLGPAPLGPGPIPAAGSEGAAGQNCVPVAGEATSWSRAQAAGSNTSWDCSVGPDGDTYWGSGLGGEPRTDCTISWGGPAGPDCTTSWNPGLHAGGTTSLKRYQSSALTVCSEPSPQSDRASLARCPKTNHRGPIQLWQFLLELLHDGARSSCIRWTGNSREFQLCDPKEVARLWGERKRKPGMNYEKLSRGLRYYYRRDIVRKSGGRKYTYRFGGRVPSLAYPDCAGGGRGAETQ
# Method in brief: as §1
# ELF3 = biological target: T11, ELF3 (Homo sapiens, UniProt P78545 1-371); details: protein: recombinant; tags: N-terminal GST; dsDNA, one strand shown
# T11 sequence: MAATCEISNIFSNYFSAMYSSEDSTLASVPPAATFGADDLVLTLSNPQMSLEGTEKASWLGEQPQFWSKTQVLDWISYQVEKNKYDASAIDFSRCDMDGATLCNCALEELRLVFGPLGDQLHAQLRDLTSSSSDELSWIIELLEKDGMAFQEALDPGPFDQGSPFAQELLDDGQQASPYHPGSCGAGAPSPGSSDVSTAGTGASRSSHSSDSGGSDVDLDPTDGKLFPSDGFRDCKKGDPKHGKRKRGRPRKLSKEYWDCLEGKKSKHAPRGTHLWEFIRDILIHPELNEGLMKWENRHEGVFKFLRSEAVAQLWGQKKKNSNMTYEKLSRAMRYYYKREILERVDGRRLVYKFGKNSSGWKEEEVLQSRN
# Method in brief: as §1
# CRX = CRX (Homo sapiens, UniProt O43186 1-299); details: protein: recombinant; tags: N-terminal GST; dsDNA, one strand shown
# CRX, sequence (O43186 whole entry): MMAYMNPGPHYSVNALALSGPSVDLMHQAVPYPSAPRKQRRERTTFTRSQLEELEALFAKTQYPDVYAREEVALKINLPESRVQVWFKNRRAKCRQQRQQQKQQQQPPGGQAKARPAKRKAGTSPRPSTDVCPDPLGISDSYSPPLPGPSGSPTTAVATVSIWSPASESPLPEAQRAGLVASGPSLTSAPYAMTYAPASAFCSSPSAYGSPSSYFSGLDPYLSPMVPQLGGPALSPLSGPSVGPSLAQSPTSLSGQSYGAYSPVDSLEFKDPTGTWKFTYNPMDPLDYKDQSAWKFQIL
# Method in brief: as §1
# ETV1 = ETV1 (Homo sapiens, UniProt P50549 1-477); details: protein: recombinant; tags: N-terminal GST; dsDNA, one strand shown
# ETV1, sequence (P50549 whole entry): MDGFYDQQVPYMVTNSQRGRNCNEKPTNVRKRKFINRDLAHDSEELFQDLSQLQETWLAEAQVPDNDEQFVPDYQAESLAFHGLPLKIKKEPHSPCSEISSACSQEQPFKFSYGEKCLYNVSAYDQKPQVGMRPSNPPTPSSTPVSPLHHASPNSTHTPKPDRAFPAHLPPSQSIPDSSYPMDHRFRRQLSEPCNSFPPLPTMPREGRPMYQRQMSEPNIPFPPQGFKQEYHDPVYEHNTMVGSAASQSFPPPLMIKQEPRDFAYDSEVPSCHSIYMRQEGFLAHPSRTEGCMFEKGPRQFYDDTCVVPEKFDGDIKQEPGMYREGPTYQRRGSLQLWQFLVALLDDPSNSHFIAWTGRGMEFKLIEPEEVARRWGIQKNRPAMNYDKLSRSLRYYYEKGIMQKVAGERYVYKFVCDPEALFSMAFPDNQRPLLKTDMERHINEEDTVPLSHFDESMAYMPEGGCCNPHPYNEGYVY
# Method in brief: as §1
sequence,measurement,setting,value
TTTCCA,binding signal,FLI1,"1.37 fold enrichment (6-mer frequency, TF over GST control)"
same,binding signal,ELK1,"1.31 fold enrichment (6-mer frequency, TF over GST control)"
same,binding signal,GABPA,"1.39 fold enrichment (6-mer frequency, TF over GST control)"
same,binding signal,ERG,"1.23 fold enrichment (6-mer frequency, TF over GST control)"
same,binding signal,ELF1,"1.36 fold enrichment (6-mer frequency, TF over GST control)"
same,binding signal,EHF,"1.27 fold enrichment (6-mer frequency, TF over GST control)"
same,binding signal,SPI1,"1.37 fold enrichment (6-mer frequency, TF over GST control)"
same,binding signal,SPIB,"1.39 fold enrichment (6-mer frequency, TF over GST control)"
same,binding signal,ELK3,"1.31 fold enrichment (6-mer frequency, TF over GST control)"
same,binding signal,FEV,"1.34 fold enrichment (6-mer frequency, TF over GST control)"
same,binding signal,ETV5,"1.28 fold enrichment (6-mer frequency, TF over GST control)"
same,binding signal,HSF1,"2.18 fold enrichment (6-mer frequency, TF over GST control)"
same,binding signal,SPIC,"1.18 fold enrichment (6-mer frequency, TF over GST control)"
same,binding signal,ELF4,"1.39 fold enrichment (6-mer frequency, TF over GST control)"
same,binding signal,ELK4,"1.39 fold enrichment (6-mer frequency, TF over GST control)"
same,binding signal,ETV2,"1.22 fold enrichment (6-mer frequency, TF over GST control)"
same,binding signal,ELF3,"1.19 fold enrichment (6-mer frequency, TF over GST control)"
same,binding signal,CRX,"1.61 fold enrichment (6-mer frequency, TF over GST control)"
same,binding signal,ETV1,"1.22 fold enrichment (6-mer frequency, TF over GST control)"
